Seven compounds from PubChem BioAssay (NCI) can be followed below.

Compounds without any hit were thinned out: in the full panel of roughly 83,000, 20% have a hit.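 Values shown are percent growth following 48 h exposure of cells in 96-well plates to a single concentration of compound; below 10 was considered active.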 A number with no mark means an inactive call. Calls of active or inactive are those of the source.

Some test systems named below: 786-0 renal; MALME-3M melanoma; UACC-257 melanoma; SK-MEL-2 melanoma; EKVX NSCLC; SN12C renal; TK-10 renal; ACHN renal; CAKI-1 renal; A498 renal; RPMI-8226 leukemia; OVCAR-8 ovarian; OVCAR-4 ovarian; SK-OV-3 ovarian; IGROV1 ovarian; OVCAR-3 ovarian; BT-549 breast; MDA-MB-435 melanoma; HCT-116 colon; HCC-2998 colon.
Assay in all cases: NCI-60 one-dose screen, 48 h (100 = growth as untreated, 0 = no growth, -100 = all killed)
Holding throughout (settings): 10 µM

Turning to `COc1cc2cc(C(=O)N3C[C@@H](CCl)c4c3cc(OC(=O)N3CCN(C(=O)CCC(=O)N5CCN(C)CC5)[C@@H]5CSSC[C@@H]53)c3ccccc43)[nH]c2c(OC)c1OC`, the growth with 786-0 renal was -80.9% (active); in the assay on MALME-3M melanoma, -99.3% (active); in the assay on UACC-257 melanoma, -71.7% (active); with SK-MEL-2 melanoma, -83.3% (active); with EKVX NSCLC, -84.6% (active); in the assay on SN12C renal it was -37.7% (active). The growth with TK-10 renal was 5.55% (active); with ACHN renal, -31.6% (active); with CAKI-1 renal, 13.9%; in the assay on A498 renal, -10.8% (active); with RPMI-8226 leukemia it was 6.09% (active); in the assay on OVCAR-8 ovarian it was -32.1% (active). For the same compound, the growth in the assay on OVCAR-4 ovarian is -6.42% (active); with SK-OV-3 ovarian, 3.05% (active); in the assay with IGROV1 ovarian it was -50.7% (active); in the assay with OVCAR-3 ovarian it was 16.4%; in the assay on BT-549 breast it was -81.3% (active); with MDA-MB-435 melanoma, 3.09% (active). The results for the growth with HCT-116 colon and with HCC-2998 colon were -77.5% (active) and -99.1% (active), respectively.

`CC[C@@]12CC(C(=O)OC)=C3Nc4cc5c(cc4[C@@]34CCN(C[C@H]3O[C@H]31)[C@@H]24)[C@@H]1[C@H](O5)[C@@H](O)[C@@]2(CC)CC(C(=O)OC)=C3Nc4cc(OC)ccc4[C@@]34CCN1[C@@H]24`: the growth in the assay on 786-0 renal was 22.2%; in the assay with MALME-3M melanoma it was 21%; with UACC-257 melanoma, 54.3%; in the assay on SK-MEL-2 melanoma, -12% (active); in the assay on EKVX NSCLC, 31.3%; in the assay on SN12C renal, 27.1%. Also, the growth was 16.2% in the assay on TK-10 renal; 17.8% in the assay with ACHN renal; 12.9% with CAKI-1 renal; -15.3% (active) with A498 renal; 0.732% (active) in the assay on RPMI-8226 leukemia; 25.5% in the assay on OVCAR-8 ovarian. The growth was 5.36% (active) with OVCAR-4 ovarian; 14.4% with SK-OV-3 ovarian; 2.51% (active) in the assay on IGROV1 ovarian; 7.91% (active) in the assay on OVCAR-3 ovarian; -16.9% (active) in the assay with BT-549 breast; 9.48% (active) in the assay with MDA-MB-435 melanoma. For the same compound, the growth was -0.466% (active) in the assay with HCT-116 colon and -65% (active) in the assay on HCC-2998 colon.

In the case of `C[C@H]1[C@H](OC(=O)CCC(=O)N(CCCc2cn(-c3ccc([N+](=O)[O-])cc3)nn2)CCNc2ccnc3cc(Cl)ccc23)O[C@@H]2OC3(C)CC[C@H]4[C@H](C)CC[C@@H]1[C@@]24OO3`, the growth in the assay with 786-0 renal is 47.1%; in the assay on MALME-3M melanoma, 47.5%; in the assay with UACC-257 melanoma, 63.3%; in the assay on SK-MEL-2 melanoma, 26.7%; in the assay with EKVX NSCLC it was 46.8%; in the assay on SN12C renal, 54.9%. Besides, the growth with TK-10 renal is 51.2%; with ACHN renal, 37.5%; with CAKI-1 renal it was 37.4%; in the assay on A498 renal it was 116%; in the assay with RPMI-8226 leukemia, 28.7%; with OVCAR-8 ovarian it was 23.7%. Also, the growth was 41.8% with OVCAR-4 ovarian; 98.2% in the assay with SK-OV-3 ovarian; 44.9% in the assay on IGROV1 ovarian; 40.8% in the assay with OVCAR-3 ovarian; 43% in the assay with BT-549 breast; 31.5% in the assay on MDA-MB-435 melanoma. The growth in the assay on HCT-116 colon is 31.1%; in the assay with HCC-2998 colon, 49.9%.

With `C[C@H]1[C@@H](CC(=O)N[C@@H](Cc2coc3ccccc23)B(O)O)O[C@@H]2OC3(C)CC[C@H]4[C@H](C)CC[C@@H]1[C@@]24OO3`, the growth with 786-0 renal was 16.5%; in the assay with MALME-3M melanoma, -60% (active); in the assay with UACC-257 melanoma it was -41% (active); in the assay on SK-MEL-2 melanoma, -53.6% (active); in the assay on EKVX NSCLC it was 7.62% (active); in the assay with SN12C renal, -78.6% (active). Moreover, the growth was 16.5% in the assay with TK-10 renal; 13.2% in the assay on ACHN renal; 25.2% with CAKI-1 renal; 36.6% with A498 renal; -7.66% (active) in the assay with RPMI-8226 leukemia; -6.75% (active) with OVCAR-8 ovarian. The growth in the assay on OVCAR-4 ovarian is 18.3%; in the assay on SK-OV-3 ovarian, -22.9% (active); in the assay with IGROV1 ovarian it was -16.1% (active); in the assay on OVCAR-3 ovarian it was -14.9% (active); with BT-549 breast it was -92% (active); in the assay with MDA-MB-435 melanoma, -53.8% (active). Further, the growth was -85.3% (active) in the assay with HCT-116 colon and -97.2% (active) in the assay on HCC-2998 colon.

For `CC1=C(CCC=NNC(N)=O)C2=C(C)C3(CC3)[C@@](C)(O)C(=O)C2=C1`, the growth in the assay with 786-0 renal is -3.6% (active); in the assay with MALME-3M melanoma it was -93.4% (active); in the assay on UACC-257 melanoma it was -76.1% (active); in the assay on SK-MEL-2 melanoma, -76.9% (active); in the assay with EKVX NSCLC, -25.1% (active); with SN12C renal, -61.3% (active). For the same compound, the growth in the assay with TK-10 renal is -10.5% (active); with ACHN renal, -37.7% (active); in the assay on CAKI-1 renal it was -59.8% (active); with A498 renal, -67.2% (active); in the assay on RPMI-8226 leukemia, 1.7% (active); in the assay with OVCAR-8 ovarian it was -58.7% (active). The growth was -38.1% (active) in the assay with OVCAR-4 ovarian; -72.1% (active) in the assay on SK-OV-3 ovarian; -34% (active) in the assay on IGROV1 ovarian; -57.4% (active) in the assay on OVCAR-3 ovarian; -33.7% (active) with BT-549 breast; -96.3% (active) in the assay on MDA-MB-435 melanoma. Moreover, the growth with HCT-116 colon was 1.04% (active); in the assay with HCC-2998 colon, -87% (active).

In the case of `CC[C@]12C=CCN3CC[C@@]4(c5ccc(OC)cc5N(C)[C@H]4[C@@](O)(C(=O)OC)[C@@H]1OC(=O)CCCC[P+](c1ccc(OC)cc1)(c1ccc(OC)cc1)c1ccc(OC)cc1)[C@@H]32`, the growth is -92.9% (active) with 786-0 renal; -97.2% (active) in the assay with MALME-3M melanoma; -93.4% (active) with UACC-257 melanoma; -91.4% (active) with SK-MEL-2 melanoma; -59.7% (active) in the assay with EKVX NSCLC; -95.3% (active) with SN12C renal. The growth was -88.2% (active) in the assay with TK-10 renal; -49.2% (active) in the assay on ACHN renal; -78.5% (active) in the assay on CAKI-1 renal; -54.7% (active) in the assay with A498 renal; -68.8% (active) in the assay with RPMI-8226 leukemia; -90.2% (active) in the assay on OVCAR-8 ovarian. For the same compound, the growth was -37.7% (active) in the assay on OVCAR-4 ovarian; -82.5% (active) in the assay with SK-OV-3 ovarian; -92% (active) in the assay with IGROV1 ovarian; -71.8% (active) in the assay on OVCAR-3 ovarian; -96.7% (active) in the assay on BT-549 breast; -88.5% (active) with MDA-MB-435 melanoma. The growth is -94.9% (active) in the assay with HCT-116 colon and -88.4% (active) in the assay on HCC-2998 colon.

Turning to `CC(=O)Oc1ccccc1C(=O)NC([Se])=NC1CCCCC1`, the growth is -11.9% (active) with 786-0 renal; -6.63% (active) with MALME-3M melanoma; -1.74% (active) in the assay on UACC-257 melanoma; -43.7% (active) in the assay on SK-MEL-2 melanoma; -59% (active) in the assay with EKVX NSCLC; -42.7% (active) in the assay with SN12C renal. The growth is -52.9% (active) in the assay on TK-10 renal; 20.2% in the assay with ACHN renal; -75.4% (active) in the assay with CAKI-1 renal; 16.3% in the assay on A498 renal; 27.9% in the assay on RPMI-8226 leukemia; -56.4% (active) with OVCAR-8 ovarian. Further, the growth in the assay on OVCAR-4 ovarian was -13.3% (active); in the assay on SK-OV-3 ovarian, -41.7% (active); in the assay on IGROV1 ovarian, -46% (active); in the assay with OVCAR-3 ovarian, -68.1% (active); in the assay with BT-549 breast, 33.8%; in the assay on MDA-MB-435 melanoma, 8.85% (active). The growth with HCT-116 colon is 21%; with HCC-2998 colon it was 28.1%.
